# Laboratory results taken from PubChem BioAssay (EPA / NIEHS).
# Records with an inconclusive call do not appear. Active and inactive are the calls of the source. Rule for the calls, unless noted: active = hit-call score of the fitted dose curve at least 0.9, where 1 is the maximum; inconclusive = response in the unintended direction; inactive = score below 0.9.
# What was measured:
# [1] = CPHEA_Stoker_NIS_Cytotoxicity: Cytotoxicity Assessment for CPHEA's Radioactive Iodide Uptake (RAIU) Assay for Sodium/Iodide Symporter (NIS) Inhibition, Stoker and Laws Labs (AID 2283897);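 for AC50: active means loss of ATP signal versus DMSO meaning cytotoxicity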
# How it was run: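 CellTiter-Glo ATP luminescence gauged viability in HEK293T cells expressing human NIS after 2 h chemical exposure. Concentrations ran 0.001–100 uM in 0.5% DMSO; DMSO served as baseline for the loss-of-signal fit.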
# [2] = CEETOX_H295R_11DCORT_noMTC: CeeTox H295R High-throughput Steroidogenesis Assay for 11-Deoxycortisol (11DCORT), maximum tolerated concentration (MTC) filtered results only (AID 2283911; active = hit-call score of the fitted dose curve at least 0.9, where 1 is the maximum; inactive = score below 0.9); settings: actives raise or lower the signal
# How it was run: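 Steroidogenesis was stimulated in H295R cells with 10 uM forskolin for 48 h before a 48 h chemical exposure. Secreted 11-deoxycortisol was measured by tandem mass spectrometry and fitted bidirectionally against DMSO controls.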
# [3] = CEETOX_H295R_OHPREG_noMTC: CeeTox H295R High-throughput Steroidogenesis Assay for OH-Pregnenolone (OHPREG), maximum tolerated concentration (MTC) filtered results only (AID 2283912; active = hit-call score of the fitted dose curve at least 0.9, where 1 is the maximum; inactive = score below 0.9); settings: actives raise or lower the signal
# How it was run: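 H295R cells prestimulated 48 h with 10 uM forskolin, then exposed 48 h to compound (0.1% DMSO). 17alpha-hydroxypregnenolone in medium measured by MTBE extraction and HPLC-MS/MS; bidirectional fit vs DMSO, concentrations not MTT/MTC-filtered.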
# [4] = CEETOX_H295R_OHPROG_noMTC: CeeTox H295R High-throughput Steroidogenesis Assay for OH-Progesterone (OHPROG), maximum tolerated concentration (MTC) filtered results only (AID 2283914; active = hit-call score of the fitted dose curve at least 0.9, where 1 is the maximum; inactive = score below 0.9); settings: actives raise or lower the signal
# How it was run: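 H295R cells prestimulated 48 h with 10 uM forskolin, then exposed 48 h to chemical (0.1% DMSO final). 17alpha-hydroxyprogesterone in medium quantified by HPLC-MS/MS after MTBE extraction; bidirectional fitting versus DMSO, concentrations not MTC-filtered.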
# [5] = CEETOX_H295R_ANDR_noMTC: CeeTox H295R High-throughput Steroidogenesis Assay for Androstenedione (ANDR), maximum tolerated concentration (MTC) filtered results only (AID 2283915; active = hit-call score of the fitted dose curve at least 0.9, where 1 is the maximum; inactive = score below 0.9); settings: actives raise or lower the signal
# How it was run: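 H295R cells, passage 10 or below, prestimulated 48 h with 10 uM forskolin, then exposed 48 h to chemical in 0.1% DMSO. Medium androstenedione extracted with MTBE, quantified by HPLC-MS/MS; concentrations not MTC-filtered; bidirectional fit versus DMSO.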
# [6] = CEETOX_H295R_CORTISOL_noMTC: CeeTox H295R High-throughput Steroidogenesis Assay for Cortisol, maximum tolerated concentration (MTC) filtered results only (AID 2283916; active = hit-call score of the fitted dose curve at least 0.9, where 1 is the maximum; inactive = score below 0.9); settings: actives raise or lower the signal
# How it was run: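 H295R human adrenal cells prestimulated 48 h with 10 uM forskolin, then exposed 48 h to chemical in 0.1% DMSO; cortisol in medium quantified by HPLC-MS/MS; bidirectional fit vs DMSO baseline, concentrations not MTT-filtered for MTC.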
# [7] = CEETOX_H295R_CORTIC_noMTC: CeeTox H295R High-throughput Steroidogenesis Assay for Corticosterone (CORTIC), maximum tolerated concentration (MTC) filtered results only (AID 2283917; active = hit-call score of the fitted dose curve at least 0.9, where 1 is the maximum; inactive = score below 0.9); settings: actives raise or lower the signal
# How it was run: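 H295R adrenal cells pre-stimulated 48 h with 10 uM forskolin, then exposed 48 h to chemical in 0.1% DMSO; corticosterone in medium quantified by HPLC-MS/MS, fitted bidirectionally versus DMSO without MTT-based concentration filtering.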
# [8] = CEETOX_H295R_DOC_noMTC: CeeTox H295R High-throughput Steroidogenesis Assay for DOC, maximum tolerated concentration (MTC) filtered results only (AID 2283918; active = hit-call score of the fitted dose curve at least 0.9, where 1 is the maximum; inactive = score below 0.9); settings: actives raise or lower the signal
# How it was run: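 H295R cells prestimulated 48 h with 10 uM forskolin, then exposed 48 h to chemical in 0.1% DMSO. 11-Deoxycorticosterone in medium measured by MTBE extraction and HPLC-MS/MS; bidirectional fit vs DMSO, no MTC filter.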
# [9] = CEETOX_H295R_ESTRADIOL_noMTC: CeeTox H295R High-throughput Steroidogenesis Assay for Estradiol, maximum tolerated concentration (MTC) filtered results only (AID 2283919; active = hit-call score of the fitted dose curve at least 0.9, where 1 is the maximum; inactive = score below 0.9); settings: actives raise or lower the signal
# How it was run: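 H295R human adrenal cells pre-stimulated 48 h with 10 uM forskolin, then exposed 48 h to chemical (0.1% DMSO final). Estradiol in medium measured by HPLC-MS/MS after MTBE extraction and dansyl derivatization; bidirectional fit versus DMSO, concentrations not MTT-filtered.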
# [10] = CEETOX_H295R_PROG_noMTC: CeeTox H295R High-throughput Steroidogenesis Assay for Progesterone (PROG), maximum tolerated concentration (MTC) filtered results only (AID 2283920; active = hit-call score of the fitted dose curve at least 0.9, where 1 is the maximum; inactive = score below 0.9); settings: actives raise or lower the signal
# How it was run: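 H295R cells, prestimulated 48 h with 10 uM forskolin, exposed 48 h to chemical in 0.1% DMSO. Medium progesterone quantified by MTBE extraction and HPLC-MS/MS; bidirectional fit versus DMSO, concentrations not MTT-filtered.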
# [11] = CEETOX_H295R_ESTRONE_noMTC: CeeTox H295R High-throughput Steroidogenesis Assay for Estrone, maximum tolerated concentration (MTC) filtered results only (AID 2283921; active = hit-call score of the fitted dose curve at least 0.9, where 1 is the maximum; inactive = score below 0.9); settings: actives raise or lower the signal
# How it was run: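 H295R cells prestimulated 48 h with 10 uM forskolin, then exposed 48 h to chemical in 0.1% DMSO; medium estrone measured by HPLC-MS/MS after MTBE extraction and dansyl derivatization, fitted bidirectionally versus DMSO without MTT-based MTC filtering.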
# [12] = CEETOX_H295R_TESTO_noMTC: CeeTox H295R High-throughput Steroidogenesis Assay for Testosterone (TESTO), maximum tolerated concentration (MTC) filtered results only (AID 2283924; active = hit-call score of the fitted dose curve at least 0.9, where 1 is the maximum; inactive = score below 0.9); settings: actives raise or lower the signal
# How it was run: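 H295R cells prestimulated 48 h with 10 uM forskolin, then exposed 48 h to chemicals in 0.1% DMSO final. Testosterone in medium quantified by MTBE extraction and HPLC-MS/MS; bidirectional fit versus DMSO, concentrations […] filtered by MTT-based maximum tolerated concentration.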
# PGR (gene 5241) [13] = target: PGR (gene 5241) (UniProt P06401); assay: TOX21_PR_BLA_Followup_Agonist_ratio: Tox21 HEK293 Progesterone Receptor (PR) Agonism Beta-lactamase Follow-Up Assay, Ratio (AID 2283933)
# How it was run: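 Agonist-mode follow-up in HEK293T cells carrying a UAS-driven beta-lactamase reporter, grown in 2% charcoal-stripped serum. Compounds act for 16 hr; activity is the ch2/ch1 cleavage ratio, with same-well CellTiter-Glo viability run in parallel.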
# PGR (gene 5241) [14] = target: PGR (gene 5241) (UniProt P06401); assay: TOX21_PR_BLA_Followup_Antagonist_ratio: Tox21 HEK293 Progesterone Receptor (PR) Antagonism Beta-lactamase Follow-Up Assay, Ratio (AID 2283934);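 note: PR-UAS-bla HEK293T cells stimulated with 1 nM R5020 agonist for 16 hr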
# How it was run: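 Antagonist mode used 1 nM R5020 (final) as agonist on a beta-lactamase reporter line in HEK293T cells. Activity was taken from the substrate cleavage ratio after 16 hr exposure.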
# [15] = TOX21_PR_BLA_Followup_Agonist_viability: Viability Assessment in the Tox21 HEK293 Progesterone Receptor (PR) Agonism Beta-lactamase Follow-Up Assay (AID 2283935);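 note: signal loss means lower viability so actives are cytotoxic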
# How it was run: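 Multiplexed viability counter-screen: ATP-coupled luciferase signal measured after 30 min at room temperature, following 16 hr compound treatment of PR-UAS-bla HEK293T cells grown in charcoal-stripped serum.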
# [16] = TOX21_PR_BLA_Followup_Antagonist_viability: Viability Assessment in the Tox21 HEK293 Progesterone Receptor (PR) Antagonism Beta-lactamase Follow-Up Assay (AID 2283936);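 note: hits lower the luminescence signal meaning cytotoxicity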
# How it was run: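 PR-UAS-bla HEK293T cells (3,000/well, 2% charcoal-stripped FBS) given compound plus R5020 agonist, 16 h at 37C. CellTiter-Glo added after bla read, 30 min at room temperature; luminescence loss indicates cytotoxicity.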
# PGR (gene 5241) [17] = target: PGR (gene 5241) (UniProt P06401); assay: TOX21_PR_LUC_Followup_Agonist: Tox21 HEK293 Progesterone Receptor (PR) Agonism Luciferase Follow-Up Assay (AID 2283937; active = hit-call score of the fitted dose curve at least 0.9, where 1 is the maximum; inactive = score below 0.9)
# How it was run: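 Agonist mode: reporter cells carrying PR-A and luciferase are treated 16 h with test compounds at 37C. Luciferase induction is measured by luminescence and fitted upward against DMSO.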
# PGR (gene 5241) [18] = target: PGR (gene 5241) (UniProt P06401); assay: TOX21_PR_LUC_Followup_Antagonist: Tox21 HEK293 Progesterone Receptor (PR) Antagonism Luciferase Follow-Up Assay (AID 2283938);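 note: curve fitted upward as signal gain over DMSO baseline despite antagonist label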
# How it was run: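 Cells are grown 5 days in charcoal-stripped-FBS assay medium, plated, left 5 h, then dosed with compound and incubated 16 h. ONE-Glo reagent is added and luminescence read after 30 min.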
# [19] = target: Thyroid hormone receptor alpha (Rattus norvegicus) + Thyroid hormone receptor beta (Rattus norvegicus) (UniProt P18113+P63059); assay: TOX21_TR_LUC_GH3_Agonist_Followup: Tox21 GH3 Thyroid Hormone Receptor Agonism Luciferase Follow-Up Assay (AID 2283939)
# How it was run: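 Rat GH3 cells (1,500/well) in serum-free assay medium, treated with 15-point series, 92 uM to 5 nM final, for 24 h at 37C. Luciferase via ONE-Glo luminescence; gain of signal fitted against DMSO, T3 positive control.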
# [20] = TOX21_PR_LUC_Followup_Antagonist_viability: Viability Assessment in the Tox21 HEK293 Progesterone Receptor (PR) Antagonism Luciferase Follow-Up Assay (AID 2283940)
# How it was run: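 Cellular ATP, measured with luciferase-coupled CellTiter-Glo, served as the viability endpoint after HEK293-PR-A-luc cells were exposed to test compounds for 16 h at 37C.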
# PGR (gene 5241), sequence (P06401 whole entry, looked up): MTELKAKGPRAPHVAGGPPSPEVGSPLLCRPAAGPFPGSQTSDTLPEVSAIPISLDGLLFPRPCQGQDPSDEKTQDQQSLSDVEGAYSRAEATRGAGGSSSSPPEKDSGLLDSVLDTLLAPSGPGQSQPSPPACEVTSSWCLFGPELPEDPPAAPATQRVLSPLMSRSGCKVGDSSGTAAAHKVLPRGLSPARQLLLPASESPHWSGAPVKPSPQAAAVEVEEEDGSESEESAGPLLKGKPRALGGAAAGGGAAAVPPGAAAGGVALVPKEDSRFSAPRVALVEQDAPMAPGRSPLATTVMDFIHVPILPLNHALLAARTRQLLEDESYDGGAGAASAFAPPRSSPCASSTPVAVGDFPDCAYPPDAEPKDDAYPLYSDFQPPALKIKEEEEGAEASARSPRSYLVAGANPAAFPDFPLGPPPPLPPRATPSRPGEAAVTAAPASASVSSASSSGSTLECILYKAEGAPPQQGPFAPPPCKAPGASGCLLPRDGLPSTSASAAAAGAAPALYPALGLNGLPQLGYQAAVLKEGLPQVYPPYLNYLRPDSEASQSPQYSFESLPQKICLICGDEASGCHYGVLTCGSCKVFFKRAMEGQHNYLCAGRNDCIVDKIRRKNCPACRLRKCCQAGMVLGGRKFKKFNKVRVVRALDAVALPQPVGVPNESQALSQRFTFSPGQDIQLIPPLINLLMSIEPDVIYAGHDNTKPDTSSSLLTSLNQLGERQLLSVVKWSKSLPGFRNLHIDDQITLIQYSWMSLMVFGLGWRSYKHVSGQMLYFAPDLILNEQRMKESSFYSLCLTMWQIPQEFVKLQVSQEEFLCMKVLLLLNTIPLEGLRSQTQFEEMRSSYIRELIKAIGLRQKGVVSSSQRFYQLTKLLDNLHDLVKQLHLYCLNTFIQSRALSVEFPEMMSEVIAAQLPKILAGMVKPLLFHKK
# Thyroid hormone receptor alpha (Rattus norvegicus) + Thyroid hormone receptor beta (Rattus norvegicus), sequence (P63059 whole entry, looked up): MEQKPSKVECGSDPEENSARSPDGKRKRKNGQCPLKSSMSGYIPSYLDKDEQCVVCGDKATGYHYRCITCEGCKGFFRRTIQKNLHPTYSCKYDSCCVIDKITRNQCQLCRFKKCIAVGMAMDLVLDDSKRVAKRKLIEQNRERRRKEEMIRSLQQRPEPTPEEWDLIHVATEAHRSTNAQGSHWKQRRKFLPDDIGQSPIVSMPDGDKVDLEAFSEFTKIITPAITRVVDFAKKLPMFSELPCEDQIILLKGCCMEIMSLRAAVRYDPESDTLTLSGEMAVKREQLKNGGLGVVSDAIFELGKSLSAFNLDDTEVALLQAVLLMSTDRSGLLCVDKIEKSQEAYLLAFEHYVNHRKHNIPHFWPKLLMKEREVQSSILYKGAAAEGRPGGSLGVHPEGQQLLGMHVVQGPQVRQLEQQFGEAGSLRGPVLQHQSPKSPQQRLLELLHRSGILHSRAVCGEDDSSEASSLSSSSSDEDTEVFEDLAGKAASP
# Thyroid hormone receptor alpha (Rattus norvegicus) + Thyroid hormone receptor beta (Rattus norvegicus), sequence (P18113 whole entry, looked up): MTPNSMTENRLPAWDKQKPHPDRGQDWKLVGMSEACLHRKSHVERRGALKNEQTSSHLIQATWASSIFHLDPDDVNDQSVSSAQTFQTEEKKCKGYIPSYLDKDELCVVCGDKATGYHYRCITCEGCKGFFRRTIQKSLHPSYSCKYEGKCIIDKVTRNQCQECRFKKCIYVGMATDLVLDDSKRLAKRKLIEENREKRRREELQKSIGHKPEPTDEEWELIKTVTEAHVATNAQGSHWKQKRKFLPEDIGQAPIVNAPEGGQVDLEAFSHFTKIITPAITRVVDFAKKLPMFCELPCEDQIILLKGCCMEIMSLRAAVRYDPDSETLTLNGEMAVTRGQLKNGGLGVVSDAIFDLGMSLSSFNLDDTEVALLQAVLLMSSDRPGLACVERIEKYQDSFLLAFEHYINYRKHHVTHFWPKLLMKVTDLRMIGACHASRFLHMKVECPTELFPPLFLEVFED
compound,measurement,setting,value
CCCCCCCC/C=C\CCCCCCCC(=O)N(C)CC(=O)O,outcome,[1],inactive
CCN=C1C=CC(=C(c2ccc(N(CC)CC)cc2)c2ccc(N(CC)CC)cc2)c2ccccc21,AC50,[1],10 µM (active)
O=C1C=CC(=O)N1c1ccccc1,AC50,[1],81.6 µM (active)
C[C@]12CC[C@H]3C(=CCc4cc(O)ccc43)[C@@H]1CCC2=O,outcome,[1],inactive
CC(C)(C)c1cc(CCC(=O)NCCCCCCNC(=O)CCc2cc(C(C)(C)C)c(O)c(C(C)(C)C)c2)cc(C(C)(C)C)c1O,outcome,[2],inactive
same,outcome,[3],inactive
same,AC50,[4],0.203 µM (active)
same,outcome,[5],inactive
same,outcome,[6],inactive
same,outcome,[7],inactive
same,outcome,[8],inactive
same,outcome,[9],inactive
same,AC50,[10],0.452 µM (active)
same,outcome,[11],inactive
same,outcome,[12],inactive
CC(C)Nc1ccc(NC(C)C)c2c1C(=O)c1ccccc1C2=O,AC50,[1],15.3 µM (active)
Nc1c(Br)cc([N+](=O)[O-])cc1Br,outcome,[2],inactive
same,outcome,[3],inactive
same,AC50,[4],20.7 µM (active)
same,outcome,[6],inactive
same,outcome,[7],inactive
same,outcome,[8],inactive
same,outcome,[9],inactive
same,outcome,[10],inactive
same,outcome,[11],inactive
CCC(Cc1c(I)cc(I)c(N)c1I)C(=O)O (configuration not stated),outcome,[1],inactive
CCN=c1cc2oc3cc(NCC)c(C)cc3c(-c3ccccc3C(=O)OCC)c-2cc1C,AC50,[1],30.8 µM (active)
CCCCCCCCCCCCCC[P+](CCCC)(CCCC)CCCC,AC50,[1],15.9 µM (active)
CCCCCCCCn1sc(Cl)c(Cl)c1=O,outcome,[1],inactive
O=C(c1ccccc1)c1ccc(O)cc1O,outcome,[1],inactive
same,outcome,PGR (gene 5241) [13],inactive
same,AC50,PGR (gene 5241) [14],63.5 µM (active)
same,outcome,[15],inactive
same,outcome,[16],inactive
same,outcome,PGR (gene 5241) [17],inactive
same,AC50,PGR (gene 5241) [18],33.5 µM (active)
same,outcome,[19],inactive
same,outcome,[20],inactive
CCc1cc(Cc2cc(CC)c(N)c(CC)c2)cc(CC)c1N,outcome,[1],inactive
COCCOCCC[Si](C)(O[Si](C)(C)C)O[Si](C)(C)C,outcome,[1],inactive
CCCCCCCCCCCCC[N+](C)(C)Cc1ccccc1,outcome,[1],inactive
CCCCCCCCCc1ccc(OCCO)cc1,AC50,[1],24.3 µM (active)
